Screening results: PubChem BioAssay, Corson Lab, School of Medicine, Indiana University
This is one part of a sample in which hits are shown more often than they occur.
FECH block – inhibitors of human ferrochelatase, primary screen, biochemical, purified FECH, Ni-mesoporphyrin absorbance; calls only at 10 µM (by protocol); Ni-mesoporphyrin absorbance 550 nm; actives 3.3% (n = 20,000); Ferrochelatase, mitochondrial (Homo sapiens), P22830;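 active = enzyme reaction rate more than 3 SD below the solvent-only control wells on the same plate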;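 also: lower slope than DMSO wells means FECH inhibition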
Target sequence (P22830 whole entry, looked up): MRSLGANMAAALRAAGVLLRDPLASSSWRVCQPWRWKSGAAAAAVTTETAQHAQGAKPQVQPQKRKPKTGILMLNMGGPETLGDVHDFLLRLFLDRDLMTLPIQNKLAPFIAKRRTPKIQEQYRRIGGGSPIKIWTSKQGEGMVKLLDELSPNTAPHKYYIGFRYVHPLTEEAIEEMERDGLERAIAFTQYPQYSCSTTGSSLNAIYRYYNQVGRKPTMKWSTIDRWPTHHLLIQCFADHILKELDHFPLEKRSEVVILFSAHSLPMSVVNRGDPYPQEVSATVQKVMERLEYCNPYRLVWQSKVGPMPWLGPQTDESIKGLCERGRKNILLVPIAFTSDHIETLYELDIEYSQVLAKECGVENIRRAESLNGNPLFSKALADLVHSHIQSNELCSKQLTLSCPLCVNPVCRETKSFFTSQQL
Large screens that a line does not name were inactive.

COc1ccc(C(=O)Nc2nc3n(n2)C(c2ccccc2)C=C(c2ccccc2)N3)cc1OC (centres undefined)	FECH block active
NC(=O)C1CCN(C(=O)CN2c3ccc(Br)cc3-c3ccccc3S2(=O)=O)CC1	none
CC(=O)Nc1cccc(NC(=O)c2nc3ccccc3n(C)c2=O)c1	FECH block active
Cc1ccc(CN2CCCN(CC(=O)NCCc3ccccc3)S2(=O)=O)cc1	none
O=C(CN1c2ccc(Br)cc2-c2ccccc2S1(=O)=O)Nc1cccnc1	FECH block active
CCC(=O)Nc1ccccc1-c1nnc(SC(C)C(=O)Nc2ccccc2C)[nH]c1=O (centres undefined)	none
Cc1nc(-c2cccc(NC(=O)Nc3ccc(S(N)(=O)=O)cc3)c2)no1	none
Cc1ccc(S(=O)(=O)N(Cc2nc3nc(C)c(Cl)c(C)n3n2)c2ccccc2)cc1	none
Cc1cc(C)c(NS(=O)(=O)c2cc(N3C(=O)CCS3(=O)=O)ccc2C)c(C)c1	none
COc1ccc2cc(C3CN(C(=O)CN4CCCC4=O)CCO3)ccc2c1 (centres undefined)	none
CC(Nc1ccccc1)(C(=O)N1CCn2cncc2C1)c1ccccc1 (centres undefined)	none
CCOC(=O)c1c(NC(=O)c2ccc(N3C(=O)CCC3=O)cc2)sc2c1CCN(C(C)C)C2	FECH block active
Nc1ccc(-c2ccc(-c3nc(CCCc4ccccc4)no3)cn2)cn1	none
CCc1ccc2c(c1)-c1ccccc1S(=O)(=O)N2CC(=O)Nc1ccc(F)cc1	FECH block active
Cn1c(=O)c(C(=O)NCc2ccc3c(c2)OCO3)nc2ccccc21	none
CCOc1ncccc1-c1ccc(-c2nn[nH]n2)cc1	none
CCc1ccc2c(c1)-c1ccccc1S(=O)(=O)N2CC(=O)NCCCn1ccnc1	FECH block active
O=S1(=O)CCC(Nc2ncc(F)c(N3CCOCC3)n2)C1 (centres undefined)	none
COc1cccc(NC(=O)CN2CCCN(Cc3cccc(C)c3)S2(=O)=O)c1	FECH block active
COc1ccc2[nH]c(=O)c(CN3CCN(Cc4ncccc4C)CC3)cc2c1	none
CC(C)CN(CCNC(=O)C1CCCN(S(=O)(=O)N2CCOCC2)C1)CC(C)C (centres undefined)	none
CCOC(=O)CCc1c(C)nc2nc(CNc3cccc(C(F)(F)F)c3)[nH]n2c1=O	FECH block active
Clc1cc2c(cc1-c1nccn1CCCn1ccnc1)OCO2	none
CCc1ccc(S(=O)(=O)NCc2nc3cccnc3n2Cc2ccc(F)cc2)cc1	none
CCc1c(C)nc2ncnn2c1Sc1ccc(NC(=O)Nc2cccc(C)c2)cc1	none
CN(Cc1ccc2nsnc2c1)C(=O)c1ccccc1-n1cncn1	none
O=C(CN1c2ccc(F)cc2-c2ccccc2S1(=O)=O)NCCCn1ccnc1	none
COCCNS(=O)(=O)c1ccc(N2C(=O)CCS2(=O)=O)cc1	none
COCC(NC(=O)c1cc(Cl)c[nH]c1=O)c1ccnn1C (centres undefined)	none
Cc1nn2cc(CCNC(=O)c3cc4n(n3)CCCN(C)C4)nc2s1	none
COCc1ncc(CN2CCN(c3cc(C)nc(SC)n3)CC2)cn1	none
CCC(=O)Nc1nc2n(n1)C(c1ccccc1)C=C(c1ccccc1)N2 (centres undefined)	FECH block active
O=C(C(O)c1ccccc1)N1CCn2cncc2C1 (centres undefined)	none
COc1cccc(N2CCC(NCc3noc(-c4ccco4)n3)CC2)c1	none
Cc1ccc(C2=CC(c3ccc(C)cc3)n3nc(NC(=O)CC(C)C)nc3N2)cc1 (centres undefined)	none
CCOC(=O)c1cc2ccsc2n1CC(=O)Nc1ccccc1C	none
Cc1c(Cl)cccc1NCc1cc(=O)n2[nH]c(NCc3ccc(F)cc3)nc2n1	none
CN(Cc1ccccc1)C(=O)c1nc(N2CCCC2)c2oc3ccccc3c2n1	none
CCc1cc(CN(C)C(=O)CN2CCOc3ccccc3C2)on1	none
CSc1nc(NCc2ccc(Cl)cc2)c(C#N)c(-c2ccccc2)n1	none
COc1ccc(CN2CCCN(Cc3ccccc3Cl)S2(=O)=O)cc1	none
CC(C)(C)c1ccc(-c2nc3nc(CNc4ccccc4F)cc(=O)n3[nH]2)cc1	FECH block active
C=C(C)COc1cccc(C(=O)N2CC[C@H](NC(C)=O)C2)c1	none
O=S1(=O)N(Cc2ccccc2Cl)CCCN1Cc1ccc(F)cc1Cl	FECH block active
CC(C)(C)c1ccc(-c2nc3nc(CNc4ccc(F)cc4)cc(=O)n3[nH]2)cc1	FECH block active
Cc1nc2nc(C3CC3)[nH]n2c(=O)c1NC(=O)Nc1ccc(Cl)cc1	none
Cc1cc(N2CCCC2)nc(Nc2ccc(NC(=O)c3ccc(Br)o3)cc2)n1	none
Cc1ccc(NCc2cc(=O)n3[nH]c(NCc4ccccc4)nc3n2)c(C)c1	none
CN1CC(=O)N(CC(=O)Nc2ccc(-c3ccno3)cc2)c2ccccc2C1=O	FECH block active
Cc1c(Cl)cccc1NCc1nc2nc(C(C)C)cc(=O)n2[nH]1	FECH block active
CCn1c(=O)n(Cc2c(C)cc(C)cc2C)c(=O)c2cnc(-c3ccc(OC)cc3)nc21	none
Cc1nc2nc(C)c(NC(=O)Nc3ccccc3Cl)c(=O)n2[nH]1	none
Cc1ccc(CNC(=O)c2[nH]cnc2C(=O)NCC(C)(C)C)o1	none
CCc1c(C)nc2ncnn2c1Sc1ccc(NC(=O)C(C)C)cc1	none
CCc1cc(C(=O)N2Cc3cnc(CC(C)C)nc3C2)cs1	none
CN1CCN(c2ncccc2CNC(=O)C2CSC(C)(C)C(=O)N2)CC1 (centres undefined)	none
O=C1CC(=O)Nc2cc(S(=O)(=O)N3CCOCC3)ccc2N1	none
CCC(C)NC(=O)Cn1c(=O)n(Cc2ccc(C(=O)NC)cc2)c(=O)c2cc(OC)c(OC)cc21 (centres undefined)	FECH block active
COc1ccc(OC)c(NC(=O)Nc2ccccc2Sc2cc(C)nc3ncnn23)c1	none
Cc1cc(C)n(CCC(=O)N(C)Cc2noc(CC(C)C)n2)c(=O)n1	none
COc1ccccc1-c1nc(Cn2c(=O)c3cnc(-c4cccnc4)nc3n(C)c2=O)c(C)o1	none
CC(C)CN(Cc1ccccn1)C(=O)c1ccsc1	none
Cc1cc(Nc2ccc(OC(=O)c3ccco3)cc2)n2nc(-c3cccnc3)nc2n1	FECH block active
Cc1ccsc1CNc1ccc(C(=O)N2CC=CCC2)cc1	none
Cc1cc(NC(=O)c2cccc(C(F)(F)F)c2)n(-c2ncnc3c2cnn3-c2ccc(F)cc2)n1	none
COc1ccccc1CNC(=O)CN(C)Cc1ncc(C)[nH]1	none
Cc1cccc(NC(=O)CN2CCCN(Cc3ccccc3)S2(=O)=O)c1	none
O=C(NC1CCCCC1)N1CCC(n2cnc3cccnc32)CC1	none
CCOc1ccccc1NCc1nc2nc(C)c(Cc3ccc(Cl)cc3)c(=O)n2[nH]1	FECH block active
COc1ccc(-c2nccn2CCCN2CCCC2=O)c2ccccc12	none
COCCNC(=O)C1(C)Cn2c(cc3ccsc32)C(=O)N1Cc1ccccc1C (centres undefined)	FECH block active
O=C(Cn1nc(N2CCN(c3ccc(F)cc3)CC2)ccc1=O)NCCc1ccco1	none
CCOc1ccccc1-c1nc(Cn2c(=O)c3cnc(-c4ccc(C)cc4)nc3n(C)c2=O)c(C)o1	none
Cc1cccnc1NCCNC(=O)c1cccc2ccnn12	none
COc1ccc(NCc2nc3nc4c(c(=O)n3[nH]2)CCC4)c(OC)c1	none
O=C(NCCn1c(CCc2ccccc2)nc2cccnc21)c1ccc(F)c(F)c1	none
CCCCCNC(=O)C1CCN(c2ccc(-c3ccccc3)nn2)CC1	none
Cc1ccc(N(Cc2nc3nc(C)cc(C)n3n2)S(C)(=O)=O)cc1	none
COCCN(C)C(=O)c1cnn(Cc2ccccc2)c1	none
NS(=O)(=O)c1ccc(NC(=O)c2nc(S(=O)(=O)Cc3ccccc3)ncc2Cl)cc1	none
Cc1c(NC(=O)C(=O)c2ccco2)cccc1C(=O)NC1CCCCC1	none
